Drawing on PubChem BioAssay AID1259418 (Broad Institute, 2018), this text covers max activity for 73 compounds.

About 840 (25%) of roughly 3,400 compounds were called active. Roughly 11% stayed inconclusive and do not appear here.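 Rule for the calls: active = fitted half-maximal concentration of signal decrease at or below twice the sample's top tested concentration; inconclusive = flat curve between -70 and -30 percent, or poor fit; inactive = flat within 30 percent, signal rise, or potency above limit.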 The list is a sample of the results. Results with a measured potency or affinity are listed apart.

The nature of the assay: T. gondii growth inhibition with IFN-gamma, dose response, cell-based, ME49Luc, HeLa, luciferase, 72 h (AID 1259418). The note with it: T. gondii ME49Luc in IFN-y HeLa, active compounds read low, -100% = high-dose IFN-γ control wells; at 19.5 µM unless noted.
As to `COc1ccccc1-c1nc(C)c(-c2ccc(SCc3ccc(F)cc3)nn2)s1`, the max activity is 7.01% [at 0.35 µM] (inactive).

For `Cc1cnc(N2CCC3(CCN(CC4CC4)C3=O)CC2)nc1`, the max activity was 44% (inactive).

For `Cc1cnc(N2CCC3(CCC(CC(=O)N4CC=CC4)CC3)CC2)nc1`, the max activity is 19.8% [at 10 µM] (inactive).

In the case of `CCOc1ccc(CCNc2nc(-c3ccc(Cl)cc3)nc3ccccc23)cc1OCC`, the max activity was -12.8% [at 0.35 µM] (inactive).

On to `NCCCCCCNS(=O)(=O)c1ccc2c(Cl)cccc2c1`, for which the max activity is 23.8% (inactive).

For `O=C(Nc1ccc(F)cc1)Nc1ccc(-c2nc(-c3ccccc3)co2)cc1`, the max activity was -15.1% [at 1.35 µM] (inactive).

Regarding `COc1ccc(CNC(=O)Nc2ccc(-c3nc(-c4cc(C)ccc4C)co3)cc2)cc1`, the max activity is 11.5% (inactive).

Turning to `COc1ccc(Cl)cc1S(=O)(=O)Nc1ccc(-c2nc(-c3ccc(C)cc3C)co2)cc1`, the max activity is 11.6% [at 0.16 µM] (inactive).

As to `CCCCNC(=O)CCC1N=C2c3ccccc3N=C(SCc3ccccc3F)N2C1=O` (stereo not drawn), the max activity is -6.88% [at 2.6 µM] (inactive).

Consider `CCCCNC(=O)CCC1N=C2c3ccccc3N=C(SCc3cc(=O)n4ccccc4n3)N2C1=O` (stereo not drawn), for which the max activity was 21.9% [at 0.68 µM] (inactive).

Take `CCCCNC(=O)CCC1N=C2c3ccccc3N=C(SCC#N)N2C1=O` (stereo not drawn): the max activity is 51.3% (inactive).

Consider `CCCCNC(=O)CC1N=C2c3ccccc3N=C(SCc3ccccc3Cl)N2C1=O` (stereo not drawn), for which the max activity was -10.2% (inactive).

In the case of `COc1ccccc1CNC(=O)CCC1N=C2c3ccccc3N=C(SCc3ccc(Cl)cc3)N2C1=O` (stereo not drawn), the max activity is 16% [at 2.6 µM] (inactive).

For the compound `CCCCNC(=O)CCC1N=C2c3ccccc3N=C(SCC(=O)OCC)N2C1=O` (stereo not drawn), the max activity is -17.8% [at 2.6 µM] (inactive).

As for `CCc1ccc(-c2noc(-c3nnn(Cc4nc(-c5ccc(C)cc5)oc4C)c3C)n2)cc1`, the max activity was 8.04% [at 0.68 µM] (inactive).

Consider `COc1ccc(OC)c(S(=O)(=O)Nc2ccc(-c3nc(-c4ccc(C)c(C)c4)co3)cc2)c1`, for which the max activity is 20.8% [at 1.35 µM] (inactive).

Turning to `Cc1ccc(-c2nc(Cn3nnc(-c4nc(-c5ccc(C)c(C)c5)no4)c3C)c(C)o2)cc1`, the max activity is -11% [at 2.6 µM] (inactive).

For the compound `Cc1ccc(NC(=O)N2CCN(Cc3nc(-c4ccccc4C)oc3C)CC2)cc1Cl`, the max activity is 14% [at 1.35 µM] (inactive).

Consider `O=C(NCCc1csc(-c2ccccc2)n1)[C@H]1CCCN1C(=O)c1ccc(F)c(F)c1`, for which the max activity was 13.1% [at 0.16 µM] (inactive).

As for `CCc1ccc(NC(=O)N2CCc3nc(-c4ccc(OC)c(OC)c4)sc3C2)cc1`, the max activity is 7.81% [at 0.16 µM] (inactive).

For the compound `O=C1CCc2cc(NC(=O)c3cccnc3)ccc2N1`, the max activity is 9.01% [at 1.35 µM] (inactive).

In the case of `Cc1ccc(-c2coc(-c3ccc(NC(=O)c4c(F)cccc4F)cc3)n2)cc1`, the max activity was 20.4% [at 5 µM] (inactive).

Consider `Cc1ccc(-c2nc3c(s2)CN(S(=O)(=O)c2ccc(F)cc2)CC3)cc1`, for which the max activity was 8.68% [at 10 µM] (inactive).

As to `CCc1nc(OCC(=O)Nc2ccc(C(C)C)cc2)c2ccccc2n1`, the max activity is 25.6% [at 10 µM] (inactive).

As to `COc1ccc(-c2nc(Nc3ccccc3Cl)c3ccccc3n2)cc1`, the max activity is -9.71% [at 0.35 µM] (inactive).

For the compound `COc1cccc(CNC(=O)Nc2ccc(-c3nc(-c4ccccc4)co3)cc2)c1`, the max activity is 78.4% (inactive).

On to `Cc1cccc(-c2nc(Cn3nnc(-c4nc(-c5ccccc5Br)no4)c3C)c(C)o2)c1`, for which the max activity was 9.01% [at 2.6 µM] (inactive).

As for `CCCCNC(=O)CCC1N=C2c3ccccc3N=C(SCc3ccc(C)cc3)N2C1=O` (stereo not drawn), the max activity was 25.3% [at 2.6 µM] (inactive).

Regarding `CN(C)c1cccc(C(=O)N2CCC3(CC2)Nc2ccc(Cl)cc2-n2cccc23)c1`, the max activity is -25.9% [at 10 µM] (inactive).

Regarding `Cc1nc(OCC(=O)Nc2cc(Cl)ccc2Cl)c2ccccc2n1`, the max activity was 20.7% [at 0.68 µM] (inactive).

In the case of `CCCc1ccc(S(=O)(=O)Nc2ccc(-c3nc(-c4ccc(C)cc4C)co3)cc2)cc1`, the max activity is -16.7% [at 0.16 µM] (inactive).

Regarding `Cc1ccc(-c2coc(-c3ccc(NS(=O)(=O)c4ccc(C(C)C)cc4)cc3)n2)c(C)c1`, the max activity was -13.7% (inactive).

Turning to `Cc1ccc(-c2coc(-c3ccc(NS(=O)(=O)c4cccc(Cl)c4C)cc3)n2)c(C)c1`, the max activity was 16.4% [at 2.6 µM] (inactive).

As for `Cc1ccc(-c2coc(-c3ccc(NS(=O)(=O)c4ccc(N5CCCC5=O)cc4)cc3)n2)c(C)c1`, the max activity is -11% [at 0.68 µM] (inactive).

For the compound `COc1ccc(S(=O)(=O)Nc2ccc(-c3nc(-c4ccc(C)cc4C)co3)cc2)cc1`, the max activity is 26.2% [at 5 µM] (inactive).

Turning to `Cc1ccc(-c2coc(-c3ccc(NS(=O)(=O)c4ccc(C(C)(C)C)cc4)cc3)n2)c(C)c1`, the max activity is -14.9% (inactive).

Consider `Cc1ccc(-c2coc(-c3ccc(NS(=O)(=O)c4cccc(Cl)c4)cc3)n2)c(C)c1`, for which the max activity was -22.9% (inactive).

As to `Cc1ccc(S(=O)(=O)Nc2ccc(-c3nc(-c4ccc(C)cc4C)co3)cc2)cc1`, the max activity is 12.9% [at 0.16 µM] (inactive).

`Cc1nc(OCC(=O)Nc2ccccc2Br)c2ccccc2n1`: the max activity was 28.1% [at 0.16 µM] (inactive).

As for `Cc1ccc(C)c(-c2nc(CN3CCc4c(sc5c4CCCC5)C3c3ccccc3)c(C)o2)c1` (stereo not drawn), the max activity is 15.8% (inactive).

On to `COc1ccccc1-c1nc(Cn2nnc(-c3nc(-c4ccc5c(c4)OCO5)no3)c2C)c(C)o1`, for which the max activity was 8.21% [at 0.35 µM] (inactive).

For `O=C(Nc1ccc(-c2nc(-c3ccccc3)co2)cc1)Nc1cccc(Cl)c1`, the max activity is 19.9% [at 0.16 µM] (inactive).

For `O=C(c1cccnc1)N1CCC2(CC1)Nc1ccc(Cl)cc1-n1cccc12`, the max activity is -27.3% [at 0.16 µM] (inactive).

In the case of `O=C(NC1CC(=O)N(c2ccc(Cl)cc2)C1)C(=O)c1c[nH]c2ccccc12` (stereo not drawn), the max activity is 22.9% [at 2.6 µM] (inactive).

Consider `CCOc1ccc(N2CC(NC(=O)C(=O)c3c[nH]c4ccccc34)CC2=O)cc1` (stereo not drawn), for which the max activity is 10.2% [at 10 µM] (inactive).

For `O=C(Nc1ccc(-c2nc(-c3ccccc3)co2)cc1)Nc1ccc(Br)cc1F`, the max activity was 58.9% [at 10 µM] (inactive).

On to `Cc1oc(-c2ccccc2)nc1Cn1nc2n(Cc3ccc(F)cc3)c(=O)c3nn(C)cc3n2c1=O`, for which the max activity was 15.8% (inactive).

In the case of `Cc1ccc(Cn2c(=O)c3nn(C)cc3n3c(=O)n(Cc4nc(-c5ccc(C)cc5)oc4C)nc23)cc1`, the max activity is 11.5% [at 2.6 µM] (inactive).

`Cc1cccc(NC(=O)Nc2ccc(-c3nc(-c4ccccc4)co3)cc2)c1`: the max activity was 16.2% [at 0.16 µM] (inactive).

Take `CN1C(=O)c2cc(NC(=O)c3cccc(F)c3)ccc2OC[C@@H]2O[C@@H](CC(=O)NCC3CCCCC3)CC[C@@H]21`: the max activity was -24.1% (inactive).

For the compound `CN1C(=O)CCc2cc(NC(=O)CC3CCCCC3)ccc21`, the max activity was 8.53% (inactive).

In the case of `COc1ccc(-c2nc(Nc3cccc(Cl)c3)c3ccccc3n2)cc1`, the max activity is 22.1% [at 0.35 µM] (inactive).

On to `CCN(CC)C(=O)C1Cn2ccnc2C2(CCN(CC(C)C)CC2)O1` (stereo not drawn), for which the max activity was 37.9% (inactive).

Turning to `O=C(NCCc1csc(-c2ccccc2)n1)C1CCN(C(=O)Cc2cccs2)CC1`, the max activity was 5.42% [at 0.35 µM] (inactive).

As for `Cn1nnc2c(NCCSc3c[nH]c4ccccc34)ncnc21`, the max activity is 5.75% [at 0.16 µM] (inactive).

Regarding `O=C1CCc2cc(NC(=O)C3CC3)ccc2N1`, the max activity is -5.5% [at 5 µM] (inactive).

For `CN1C(=O)CCc2cc(NC(=O)C3CCCC3)ccc21`, the max activity is 11.7% (inactive).

As to `CC(C)N1CCC(c2ccnc3c(C(=O)N4CCCN(C)CC4)ncn23)CC1`, the max activity was 39% (inactive).

With `Cc1ccc(S(=O)(=O)N2CCC3(CC2)NCCN=C3NCc2cccc(F)c2)cc1C`, the max activity is 6.41% [at 5 µM] (inactive).

For `Cc1ccc(S(=O)(=O)N2CCC3(CC2)NCCN=C3NCc2ccc(F)c(Cl)c2)c(C)c1`, the max activity is 14% [at 5 µM] (inactive).

Turning to `COc1ccccc1CCC(=O)N1CCC[C@@H]1C(=O)NCCc1csc(-c2ccccc2)n1`, the max activity is -10.5% (inactive).

As for `Cc1nc(N2CCCC2)nc2c1CCN(S(=O)(=O)c1ccccc1)CC2`, the max activity was 10.7% [at 10 µM] (inactive).

For `Cc1ccc(S(=O)(=O)N2CCC3(CC2)NCCN=C3NCc2ccc(F)cc2)cc1C`, the max activity was 30.3% [at 5 µM] (inactive).

With `CCC1CCCCN1S(=O)(=O)c1cc(-c2nc(C)c(C)s2)sc1C` (stereo not drawn), the max activity is 7.15% [at 0.68 µM] (inactive).

In the case of `Cc1nc(CCNC(=O)[C@H]2CCCN2S(=O)(=O)c2cnn(C(F)F)c2C)cs1`, the max activity is 13.7% [at 10 µM] (inactive).

Regarding `Cc1ccc2c(c1C)-n1cccc1C1(CCN(C(=O)c3cccnc3)CC1)N2`, the max activity was 5.96% [at 0.68 µM] (inactive).

Consider `COc1ccccc1C#Cc1ccc([C@H]2[C@@H](CO)N3CCCCN(C(=O)C4CCC4)C[C@H]23)cc1`, for which the max activity was -7.46% [at 0.08 µM] (inactive).

Consider `COc1ccccc1C#Cc1ccc([C@@H]2[C@H](CO)N3CCCCN(C(=O)C4CCC4)C[C@@H]23)cc1`, for which the max activity was 14.6% [at 5 µM] (inactive).

On to `Cc1cccc(-c2nc(Cn3nnc(-c4nc(-c5ccc6c(c5)OCO6)no4)c3C)c(C)o2)c1`, for which the max activity is -10.5% [at 0.16 µM] (inactive).

Regarding `Cc1ccc(CNc2nc(-c3ccc(Cl)cc3)nc3ccccc23)o1`, the max activity was 42.3% (inactive).

Regarding `Cc1ccc(NC(=O)Nc2ccc(-c3nc(-c4cc(C)ccc4C)co3)cc2)cc1`, the max activity is 5.44% [at 2.6 µM] (inactive).

On to `COc1cccc(CNC(=O)Nc2ccc(-c3nc(-c4ccc(C)cc4C)co3)cc2)c1`, for which the max activity was 20.1% (inactive).

With `COc1ccccc1CN1CCc2nc(SCc3nc(-c4ccc(C)cc4)oc3C)[nH]c(=O)c2C1`, the max activity was 34.1% (inactive).
